{"source": "paper PMC4336329", "about": "(PLoS ONE, 2015)", "note": "Screen size: about 310,000 compounds; about 14,000 (4.5%) showed an effect of 50% or more. Effects have a minus sign here. The sample holds strong results, similar compounds and a random draw of the others, so the mix is not that of the screen.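 Note: peak tail current of the secondary pulse compared with the same well before compound.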", "data": [{"target": "human ether-à-go-go-related gene (hERG) potassium channel (human, UniProt Q12809)", "sequence (Q12809 whole entry, looked up)": "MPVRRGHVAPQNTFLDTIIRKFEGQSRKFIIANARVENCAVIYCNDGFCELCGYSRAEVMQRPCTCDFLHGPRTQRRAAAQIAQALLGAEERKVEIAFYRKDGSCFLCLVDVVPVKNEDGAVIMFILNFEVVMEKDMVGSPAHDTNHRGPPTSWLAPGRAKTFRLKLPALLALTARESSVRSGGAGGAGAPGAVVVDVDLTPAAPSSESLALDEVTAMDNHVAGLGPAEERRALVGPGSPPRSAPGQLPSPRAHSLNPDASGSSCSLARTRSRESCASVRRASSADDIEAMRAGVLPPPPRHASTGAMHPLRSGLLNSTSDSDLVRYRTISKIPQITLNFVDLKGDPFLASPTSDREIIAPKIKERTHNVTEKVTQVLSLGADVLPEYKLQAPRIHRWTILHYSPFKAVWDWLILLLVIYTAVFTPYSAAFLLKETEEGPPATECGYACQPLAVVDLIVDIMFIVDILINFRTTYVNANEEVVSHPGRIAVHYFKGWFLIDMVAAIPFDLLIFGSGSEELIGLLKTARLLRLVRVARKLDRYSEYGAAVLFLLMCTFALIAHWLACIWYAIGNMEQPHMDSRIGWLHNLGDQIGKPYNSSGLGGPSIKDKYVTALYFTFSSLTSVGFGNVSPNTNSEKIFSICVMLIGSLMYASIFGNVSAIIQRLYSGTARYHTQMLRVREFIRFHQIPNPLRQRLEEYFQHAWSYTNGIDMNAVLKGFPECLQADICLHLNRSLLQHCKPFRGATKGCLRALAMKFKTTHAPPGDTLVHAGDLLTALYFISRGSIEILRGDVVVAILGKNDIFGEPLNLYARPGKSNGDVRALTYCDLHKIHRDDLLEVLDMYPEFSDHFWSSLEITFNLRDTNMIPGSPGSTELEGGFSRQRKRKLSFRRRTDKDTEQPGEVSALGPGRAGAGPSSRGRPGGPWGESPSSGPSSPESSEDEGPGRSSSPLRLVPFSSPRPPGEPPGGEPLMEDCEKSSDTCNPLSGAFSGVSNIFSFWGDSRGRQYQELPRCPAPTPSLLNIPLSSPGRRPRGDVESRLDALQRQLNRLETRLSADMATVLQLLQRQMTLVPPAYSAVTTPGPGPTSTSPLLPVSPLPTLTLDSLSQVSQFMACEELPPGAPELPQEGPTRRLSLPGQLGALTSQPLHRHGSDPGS", "experiment": "primary screen, population patch clamp on CHO cells stably expressing hERG; higher = less effect of the substance", "units": {"hERG current change (%, negative = inhibition) at 10uM": "%"}, "values": [{"smiles": "CSC1=N/C(=C\\c2c(F)cccc2Cl)C(=O)S1", "hERG current change (%, negative = inhibition) at 10uM": -17.5}, {"smiles": "Cn1c(=O)c2c(nc(CN3CCc4ccccc4C3)n2Cc2cccc(Cl)c2)n(C)c1=O", "hERG current change (%, negative = inhibition) at 10uM": -53.9}, {"smiles": "CCCCN(CC)CCNC(=O)c1cn(-c2ccc(Cl)cc2)c(=O)c2ccccc12", "hERG current change (%, negative = inhibition) at 10uM": -77.7}, {"smiles": "Cc1cc(=O)oc2cc(OCC(=O)OC(C)C(=O)NC3CCCC3)ccc12", "note": "(centres unmarked)", "hERG current change (%, negative = inhibition) at 10uM": 2.63}, {"smiles": "Cc1ccc(C)c(N2CCN(CCCNC(=O)CCn3c(=O)c4cccn4c4cccnc43)CC2)c1", "hERG current change (%, negative = inhibition) at 10uM": -70}, {"smiles": "CCOC(=O)C1CCN(C/C=C/c2ccccc2)CC1", "hERG current change (%, negative = inhibition) at 10uM": -28.2}, {"smiles": "COc1ccc(CNc2ncc(-c3cccc([N+](=O)[O-])c3)n2C)c(OC)c1OC.O=C(O)C(=O)O", "hERG current change (%, negative = inhibition) at 10uM": -47.5}, {"smiles": "CC1CC(C)CN(C(=O)CSc2nc(Cc3cccs3)nc3ccccc23)C1", "note": "(centres unmarked)", "hERG current change (%, negative = inhibition) at 10uM": -13}, {"smiles": "Cn1c(SCC(=O)Nc2ccc(Cl)cc2F)nnc1-c1ccco1", "hERG current change (%, negative = inhibition) at 10uM": -59.4}, {"smiles": "CC(=O)N1CCN(CC(=O)Nc2sccc2C#N)CC1", "hERG current change (%, negative = inhibition) at 10uM": 17.8}, {"smiles": "Cn1c(N2CCOCC2)c(C#N)c2ccccc21", "hERG current change (%, negative = inhibition) at 10uM": -3.19}, {"smiles": "Cc1ccccc1S(=O)(=O)Oc1ccccc1C(=O)Oc1ccccc1", "hERG current change (%, negative = inhibition) at 10uM": -1.26}, {"smiles": "CCOC(=O)c1cccc(NC(=O)CCn2cccc2)c1", "hERG current change (%, negative = inhibition) at 10uM": -27.7}, {"smiles": "COc1ccc(C)cc1NC(=O)c1ccc(S(=O)(=O)N2CCOCC2)cc1", "hERG current change (%, negative = inhibition) at 10uM": 2.48}, {"smiles": "c1ccc(N=Nc2ccc3cccccc2-3)cc1", "hERG current change (%, negative = inhibition) at 10uM": 8.38}, {"smiles": "Cc1nnc2ccc(-c3cccc(NC(=O)c4ccc(Cl)nc4)c3)nn12", "hERG current change (%, negative = inhibition) at 10uM": -56.7}, {"smiles": "CCC(=O)Nc1cccc(NC(=O)c2ccc(C)cc2Cl)c1", "hERG current change (%, negative = inhibition) at 10uM": 34.5}, {"smiles": "O=C(O)C(=O)O.c1ccc(CC2CCN(Cc3ccccn3)CC2)cc1", "hERG current change (%, negative = inhibition) at 10uM": -23.1}, {"smiles": "Cc1cc(-c2ccco2)n(CC(=O)NCc2ccco2)n1", "hERG current change (%, negative = inhibition) at 10uM": 8.48}, {"smiles": "COc1cccc(CC(NC(C)=O)C(=O)NC2CCN(c3c(Cc4ccccc4)c(C)nc4ncnn34)CC2)c1", "note": "(centres unmarked)", "hERG current change (%, negative = inhibition) at 10uM": -0.458}, {"smiles": "Cc1ccc(CNC(=O)CCC2CCCN(C(=O)CCC(F)(F)F)C2)o1", "note": "(centres unmarked)", "hERG current change (%, negative = inhibition) at 10uM": 3.62}, {"smiles": "CN(C(=O)c1cccnc1)c1nnc(-c2cccnc2)s1", "hERG current change (%, negative = inhibition) at 10uM": 14.4}, {"smiles": "CC(C)NC(=O)[C@H](CSCc1ccccc1)N1Cc2ccccc2C1=O", "hERG current change (%, negative = inhibition) at 10uM": -40}, {"smiles": "CCCOc1ccc(N2C(=O)CC(N3CCN(c4ccc([N+](=O)[O-])cc4)CC3)C2=O)cc1", "note": "(centres unmarked)", "hERG current change (%, negative = inhibition) at 10uM": -73.8}, {"smiles": "O=c1c2[nH]c3ccc(Br)cc3c2ncn1CCCn1ccnc1", "hERG current change (%, negative = inhibition) at 10uM": -64.4}, {"smiles": "O=C(NC1CCSc2ccccc21)c1cc(S(=O)(=O)N2CCOCC2)ccc1Cl", "note": "(centres unmarked)", "hERG current change (%, negative = inhibition) at 10uM": -18}, {"smiles": "COc1ccccc1CNC(=O)C1=C(C)C(=O)OC12CCC(C)CC2", "note": "(centres unmarked)", "hERG current change (%, negative = inhibition) at 10uM": -2.21}, {"smiles": "Cc1cc(N2CCCCCC2)nc2ccccc12.O=C(O)C(=O)O", "hERG current change (%, negative = inhibition) at 10uM": -56.1}, {"smiles": "Cc1ccc(-c2csc(NC(=O)c3ccccc3Cl)c2C(=O)O)cc1", "hERG current change (%, negative = inhibition) at 10uM": 20.8}]}]}
